Only a sample is shown.
LmPK activator: qHTS Assay for Activators of Leishmania Mexicana Pyruvate Kinase (LmPK). activity change, negative = inhibition, % at 57.5 µM. purified LmPK, Kinase-Glo ATP luminescence, 1 h. 290,000 tested, under 10 active. AID 1722, 2009; calls by dose curve
Target sequence (Q27686 whole entry, looked up): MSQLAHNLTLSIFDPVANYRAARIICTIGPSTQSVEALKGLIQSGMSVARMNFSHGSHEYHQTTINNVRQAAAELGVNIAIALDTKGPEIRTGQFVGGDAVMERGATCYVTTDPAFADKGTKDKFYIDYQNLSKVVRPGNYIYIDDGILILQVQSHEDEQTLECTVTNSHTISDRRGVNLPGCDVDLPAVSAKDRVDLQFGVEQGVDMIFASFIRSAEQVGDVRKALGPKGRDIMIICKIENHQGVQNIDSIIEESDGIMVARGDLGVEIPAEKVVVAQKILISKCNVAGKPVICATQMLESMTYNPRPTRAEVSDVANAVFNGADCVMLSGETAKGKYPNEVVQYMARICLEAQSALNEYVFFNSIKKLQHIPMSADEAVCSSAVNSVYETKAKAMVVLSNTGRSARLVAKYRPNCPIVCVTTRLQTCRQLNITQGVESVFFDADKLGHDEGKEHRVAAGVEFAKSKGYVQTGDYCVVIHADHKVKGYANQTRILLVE
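Purified L. mexicana pyruvate kinase (0.1 nM) with 0.5 mM PEP and 0.1 mM ADP in pH 7.2 imidazole buffer, 1 h at RT. ATP formed measured by Kinase-Glo luminescence; normalized to uninhibited and no-enzyme wells.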
Calls only; - = inactive.

SMILES	LmPK activator
COc1cc(O)oc1C=Nc1ccc(C(=O)O)cc1	-
O=C(CBr)c1ccc([N+](=O)[O-])c(CS(=O)(=O)c2ccc(Cl)cc2)c1	-
Cc1ccc(N=Nc2cc(C)ccc2N)cc1	-
CC(=O)c1ccc(/C=C/c2nc3ccccc3n2C)o1	-
Cn1ccs/c1=N\C(=O)Nc1ccccc1	-
Nc1ncccc1OCc1ccc(Cl)c(Cl)c1	-
COCCNC(=O)/C(C#N)=C/c1ccc(OCC(=O)NC2CCCCC2)cc1	-
Cc1ccccc1-n1c(Cc2cccs2)n[nH]c1=S	-
O=[N+]([O-])c1cccc(-c2n[nH]c(=S)n2Cc2ccccc2)c1	-
CC(C)(C)c1ccc(-c2n[nH]c(=S)n2-c2ccccc2)cc1	-
Cc1ccc(-c2c[nH]c(=S)n2-c2ccccc2F)cc1	-
COc1ccccc1N1C(=O)C=C(Sc2nc(C)cc(C)n2)C1=O	-
CC1=CCC(COC(=O)Nc2ccccc2)CC1 (stereo not drawn)	-
Cn1nc(C(=O)Nc2ccc3c(c2)OCCO3)cc1C(=O)O	-
CCc1nc2sc3c(O)cc(=O)[nH]c3c2cc1C	-
CC(=O)N/C(=C\c1ccccc1)C(=O)OCc1cc(C)ccc1C	-
CC1=CC(=Nc2c(C)n(C)n(-c3ccccc3)c2=O)C=CC1=O	-
CCCn1c(CCc2ccccc2)n[nH]c1=S	-
Cc1cccc(C(=O)n2c(=S)nc3ccccn32)c1	-
COc1cc(N=Nc2cccc(S(N)(=O)=O)c2)c2ccccc2c1N	-
O=C1C=CC(=O)N1c1cccc(-c2ccccc2)c1	-
Cc1nn(CCc2n[nH]c(=S)n2C2CCCCC2)c(C)c1Br	-
CC1(C)CCN2CCC(C)(C)c3c(O)ccc1c32	-
Cc1ccc(C(=O)Nc2ccc(C(=O)N3CCCCC3)cc2)o1	-
CCCCN(CC)CCCNC(=O)CN1C(=O)CSc2ccc(S(=O)(=O)N3CCOCC3)cc21	-
SMILES	LmPK activator
Cc1ccc(/C=C(\C#N)C(=O)Nc2ccccn2)o1	-
CN1C(=O)/C(=C/c2cc(N=Nc3ccccc3)ccc2O)SC1=S	-
CC(=O)Oc1ccc(OC(C)=O)c(SCCCCCN2CCOCC2)c1	-
Cc1ccccc1C(=O)O/N=C(\N)c1ccncc1	-
CN(C)S(=O)(=O)c1cccc(C(=O)N=C2N=C3C=CC(Cl)=CN3Cc3ccccc32)c1	-
N#CCSc1ccc(-c2nc3ccccc3[nH]2)cn1	-
COC(Cc1n[nH]c(=S)n1-c1ccc(Cl)cc1)OC	-
COc1ccc(C(=O)Nc2cc(OC)nc(OC)n2)cc1	-
Cc1cc(N2C(=O)C=CC2=O)c([N+](=O)[O-])cc1C	-
CCOC(=O)Cc1ccc2sc(-c3ccccc3)nc2c1	-
COc1ccc(-c2nc3ccccn3c2Cl)cc1	-
O=C(COc1ccc2c(c1)OCO2)Nc1nccs1	-
Fc1ccc(-c2nc(-c3cnccn3)no2)c(Cl)c1	-
COC(CNC(=O)CCc1c(C)nc2c(-c3ccccc3)c(C)nn2c1C)OC	-
CC(=O)C(C(C)=O)c1c(Cl)c(O)c(O)c2c(C(=O)c3ccccc3)coc12	-
c1ccc(-c2cn3c4c(sc3n2)CCCC4)cc1	-
S=c1[nH]nc([C@@H]2C[C@H]2c2ccccc2)n1-c1ccccc1Cl	-
Cc1ccccc1-n1c([C@@H]2C[C@H]2c2ccccc2)n[nH]c1=S	-
COc1ccc(Cl)cc1C(=O)Nc1ccccc1N1CCCCC1	-
Cc1nc(-c2ccc(C(=O)Nc3cccc(Br)c3)cc2)cs1	-
CS(=O)(=O)C1=NSC2=NC(=O)/C(=C\c3ccc(OC(=O)c4ccco4)c(Br)c3)C(=N)N21	-
Cc1cc(NC(=O)c2ccc3c(c2)OCO3)ccc1NC(=O)c1ccco1	-
Cc1ccc(N/C=C/C(=O)c2cccs2)cc1	-
Cc1ccn2cc(-c3ccc(O)c(O)c3)nc2c1	-
S=c1[nH]cc(-c2ccccc2)n1-c1ccccc1	-
SMILES	LmPK activator
O=[N+]([O-])c1ccc(Sc2cccc[n+]2[O-])c2nonc12	-
O=CN/C=C/c1cc(O)ccc1O	-
O=C(Nc1nc2c(s1)CCCC2=O)c1cnccn1	-
COc1ccc(C2CC(C)(c3ccc(OC)cc3OC)Nc3ccccc3N2)c(OC)c1 (stereo not drawn)	-
COc1ccc(/C=N/NC(=O)c2[nH]ncc2Br)c(OC)c1	-
CC(C)(C)c1cc(-c2n[nH]c(=S)n2-c2ccc(Cl)cc2)n[nH]1	-
CC(=O)Nc1ccc(S(=O)(=O)NNc2ccc([N+](=O)[O-])cc2)cc1	-
C=CCN=C1NN=C(c2ccc3c(c2)OCCO3)CS1	-
Cn1ccnc1C(=O)c1cc(=O)c2ccccc2o1	-
O=C(Nc1ccc(N2CCOCC2)cc1)c1cn2ccccc2n1	-
CC(C)n1c(CSCc2ccc(Cl)cc2Cl)n[nH]c1=S	-
COc1ccc(/C=C/C(=O)c2cc3c(cc2N)OCO3)cc1	-
c1cn2cc(-c3ccc4c(c3)OCO4)nc2s1	-
COc1ccc(-c2n[nH]c(=S)n2-c2ccc(Br)cc2)cc1OC	-
CC1(C)CC(=O)c2sc(NC(=O)c3cccs3)nc2C1	-
O=C(N=C1N=C2C=CC(Br)=CN2Cc2ccccc21)c1ccc([N+](=O)[O-])cc1[N+](=O)[O-]	-

Screens from PubChem BioAssay.
